The source of these data is PubChem BioAssay (Tox21).

Molecules are shown by their SMILES. Values without a mark were called inactive. Records with an inconclusive call do not appear. The source made the active and inactive calls. The call rests on the fitted dose curve; in most records, active means well fitted curve in the direction sought with a large enough effect in the repeat runs; inconclusive means weak or mixed curves; inactive means no such curve, though single readings can be large; an effect the other way counts as inactive or inconclusive.

Test [1] can be described thus: A CellTox Green Cytotoxicity Assay to monitor cytotoxicity in HEK293 cells - 40 hour (AID 1224871). Further: nearly all actives have a fitted effect of over 45% in size. Further: potency means the concentration at half of the fitted maximal effect. In a few lines: (§1)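 Real-time, in one plate: 600 HEK293 cells/well with dead-cell DNA dye, pinned compound after 5 h, 37 C incubation over 40 h; viable cells give no appreciable fluorescence.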
Test [2] can be described thus: qHTS RealTime-Glo MT Cell Viability Assay in HEK293 cells - 16 hour (AID 1224872). Further: nearly all actives have a fitted effect of over 50% in size. Further: potency means the concentration at half of the fitted maximal effect. On activity change, negative = cytotoxicity: top concentration of the series differs between compounds. In a few lines: (§2)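 Cells + reagent dispensed (600 cells/well, HEK293) → 5 h at 37 C/5% CO2 → 23 nL compound in DMSO pinned → 40 h at 37 C → luminescence read at 0, 8, 16, 24, 32, 40 h.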
Test [3] in a line: qHTS RealTime-Glo MT Cell Viability Assay in HepG2 cells - 8 hour (AID 1224873). Further: nearly all actives have a fitted effect of over 55% in size. In a few lines: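 HepG2 cells (600/well) mixed with RealTime-Glo MT reagent, settled 5 h at 37 C/5% CO2 before compound addition. Nonlytic NanoLuc luminescence from viable-cell prosubstrate reduction read repeatedly during 40 h treatment at 37 C.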
Test [4] in a line: qHTS RealTime-Glo MT Cell Viability Assay in HEK293 cells - 40 hour (AID 1224874). Further: nearly all actives have a fitted effect of over 50% in size. Further: potency means the concentration at half of the fitted maximal effect. As to conditions: RealTime-Glo luminescence; max response: active compounds read low. Summed up:
(§3)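 Kinetic, non-lysing viability readout. Seed HEK293 (600/well) with reagent, incubate 5 h at 37 C/5% CO2, pin 23 nL compound in DMSO, incubate at 37 C, read luminescence at 0, 8, 16, 24, 32, 40 h.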
(In qHTS, concentration-response curves come from the screen itself.)

Test [5] can be described thus: A CellTox Green Cytotoxicity Assay to monitor cytotoxicity in HEK293 cells - 24 hour (AID 1224875). Further: nearly all actives have a fitted effect of over 45% in size. Further: potency means the concentration at half of the fitted maximal effect. On activity change: series mostly up to about 77 µM. In a few lines:
as §1

Test [6] is described as follows: A CellTox Green Cytotoxicity Assay to monitor cytotoxicity in HepG2 cells - 16 hour (AID 1224876). Further: nearly all actives have a fitted effect of over 45% in size. Further: potency means the concentration at half of the fitted maximal effect. In a few lines:
(§4)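 Cytotoxicity was tracked as dead-cell DNA fluorescence in HepG2 cells treated with test compounds at 37 C; each time-point value comes from one kinetic series spanning 0, 8, 16, 24, 32 and 40 h.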

A short description of test [7]: qHTS RealTime-Glo MT Cell Viability Assay in HepG2 cells - 32 hour (AID 1224877). Further: nearly all actives have a fitted effect of over 55% in size. In a few lines: (§5)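 Real-time, nonlytic viability: 600 HepG2 cells/well mixed with NanoLuc enzyme plus prosubstrate; 5 h settle, compound (DMSO) added by pintool; luminescence monitored over 40 h at 37 C.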
Test [8] is described as follows: A CellTox Green Cytotoxicity Assay to monitor cytotoxicity in HepG2 cells - 24 hour (AID 1224878). Further: nearly all actives have a fitted effect of over 45% in size. Further: potency means the concentration at half of the fitted maximal effect. In a few lines:
as §4

The nature of test [9]: A CellTox Green Cytotoxicity Assay to monitor cytotoxicity in HepG2 cells - 40 hour (AID 1224879). Further: nearly all actives have a fitted effect of over 40% in size. Further: potency means the concentration at half of the fitted maximal effect. In a few lines: as §4
Test [10] in a line: qHTS RealTime-Glo MT Cell Viability Assay in HEK293 cells - 0 hour (AID 1224880). Further: nearly all actives have a fitted effect of over 45% in size. Further: potency means the concentration at half of the fitted maximal effect. On activity change, negative = cytotoxicity: top concentration of the series differs between compounds. In a few lines: as §3
A short description of test [11]: A CellTox Green Cytotoxicity Assay to monitor cytotoxicity in HEK293 cells - 32 hour (AID 1224881). Further: nearly all actives have a fitted effect of over 40% in size. Further: potency means the concentration at half of the fitted maximal effect. Summed up: as §1
A short description of test [12]: A CellTox Green Cytotoxicity Assay to monitor cytotoxicity in HepG2 cells - 0 hour (AID 1224882). Further: nearly all actives have a fitted effect of over 35% in size. Further: potency means the concentration at half of the fitted maximal effect. Summed up:
as §4

Test [13] can be described thus: A CellTox Green Cytotoxicity Assay to monitor cytotoxicity in HEK293 cells - 8 hour (AID 1224884). Further: nearly all actives have a fitted effect of over 35% in size. Further: potency means the concentration at half of the fitted maximal effect. In a few lines: as §1
A short description of test [14]: qHTS RealTime-Glo MT Cell Viability Assay in HepG2 cells - 16 hour (AID 1224885). Further: nearly all actives have a fitted effect of over 50% in size. Summed up: as §5
A short description of test [15]: qHTS RealTime-Glo MT Cell Viability Assay in HEK293 cells - 24 hour (AID 1224886). Further: nearly all actives have a fitted effect of over 50% in size. Further: potency means the concentration at half of the fitted maximal effect. On activity change, negative = cytotoxicity: top concentration of the series differs between compounds. In a few lines:
as §2

Test [16] is described as follows: qHTS RealTime-Glo MT Cell Viability Assay in HEK293 cells - 8 hour (AID 1224887). Summed up: as §3
Test [17] can be described thus: A CellTox Green Cytotoxicity Assay to monitor cytotoxicity in HEK293 cells - 16 hour (AID 1224888). Further: nearly all actives have a fitted effect of over 35% in size. Further: potency means the concentration at half of the fitted maximal effect. Summed up: as §1
The nature of test [18]: qHTS RealTime-Glo MT Cell Viability Assay in HepG2 cells - 0 hour (AID 1224889). Further: nearly all actives have a fitted effect of over 50% in size. Further: potency means the concentration at half of the fitted maximal effect. Summed up: as §5
The nature of test [19]: A CellTox Green Cytotoxicity Assay to monitor cytotoxicity in HepG2 cells - 8 hour (AID 1224890). Further: nearly all actives have a fitted effect of over 45% in size. Further: potency means the concentration at half of the fitted maximal effect. Summed up:
as §4

Test [20] can be described thus: A CellTox Green Cytotoxicity Assay to monitor cytotoxicity in HepG2 cells - 32 hour (AID 1224883). Further: nearly all actives have a fitted effect of over 50% in size. Summed up: as §4
On the % scale 0 is the no-effect control and ±100 the full control effect.

Regarding `O=C(OC1C[C@H]2CC[C@@H](C1)[N+]21CCCC1)C(O)(c1ccccc1)c1ccccc1` (some centres not stated), the Potency entry in test [1], in [2], in test [5], in test [6], in test [7] and in test [8] was “inactive” in each case. Moreover, the Potency entry in [9], in test [10], in [11], in [12], in [13] and in test [15] was “inactive” throughout. Also, the Potency result in [16], in test [17], in test [18] and in test [19] was “inactive” each time. Also, the compound was called inactive in test [3] and in test [14]. In test [4], the max response is 0.515%.

Take `CC(CCl)OC(C)CCl` (configuration not stated): the Potency result in test [1], in test [2], in [5], in test [6], in [7] and in test [8] was “inactive” in each case. Moreover, the Potency result in test [9], in test [10], in [11], in test [12], in test [13] and in test [15] was “inactive” throughout. In addition, the Potency entry in [16], in test [17], in test [18] and in [19] was “inactive” throughout. Also, the compound was called inactive in test [3] and in test [14]. Also, in test [4], the max response was -1.61%.

Regarding `CCCCCCCCCCCCCCCCCCCl`, the cytotoxicity increase is -1.51% [at 6.97 µM] in test [1]; -7.85% [at 6.97 µM] in test [6]; -13.3% [at 6.97 µM] in [9]; 3.09% [at 6.97 µM] in test [11]; -12.9% [at 6.97 µM] in test [20]; 13.7% [at 6.97 µM] in [13]. For the same compound, the cytotoxicity increase in [19] was 0.0897% [at 6.97 µM]. Moreover, the activity change, negative = cytotoxicity in test [2] is 3.04% [at 6.97 µM]; in test [10] it was 8.32% [at 6.97 µM]; in test [15], 2.37% [at 6.97 µM]; in test [16], 0.0634% [at 6.97 µM]; in test [18] it was 4.46% [at 6.97 µM]. For the same compound, the viability change, negative = cytotoxic in test [3] was -0.0977% [at 6.97 µM]. Moreover, the max response in [4] was 5.75%. Further, in [5], the activity change is 2.36% [at 6.97 µM, active compounds read high]. Besides, the activity change, negative = cytotoxic in [7] was 2.68% [at 6.97 µM]; in test [14] it was -0.256% [at 6.97 µM]. In addition, the cytotoxicity in [8] was -10.6% [at 6.97 µM]; in test [12], 0.682% [at 6.97 µM].

On to `CCCCCCCCNC`, for which the Potency entry in test [1], in [2], in test [5], in test [6], in test [7] and in test [8] was “inactive” each time. Moreover, the Potency result in [9], in test [10], in test [11], in [12], in test [13] and in [15] was “inactive” throughout. Moreover, the Potency result in test [16], in test [17], in test [18] and in test [19] was “inactive” throughout. The result in [3] and in test [14] was inactive. Also, the max response in test [4] is 3.01%.

In the case of `C=CC(O)CCCCC` (configuration not stated), the Potency result in [1], in test [2], in test [5], in [6], in [7] and in [8] was “inactive” each time. Moreover, the Potency result in test [9], in [10], in test [11], in test [12], in [13] and in test [15] was “inactive” each time. Besides, the Potency entry in test [16], in test [17], in test [18] and in test [19] was “inactive” each time. In addition, the compound was called inactive in test [3] and in test [14]. The max response in test [4] was 0.0439%.

`O=C1OC(=O)C2CC=CCC12` (configuration not stated): the Potency result in [1], in [2], in test [5], in test [6], in test [7] and in [8] was “inactive” each time. Further, the Potency entry in [9], in test [10], in test [11], in test [12], in [13] and in test [15] was “inactive” in each case. The Potency result in test [16], in test [17], in test [18] and in test [19] was “inactive” each time. For the same compound, the call in test [3] and in [14] was inactive. Further, the max response in test [4] was 0.701%.

Take `CCCCCCCCCC(C)C=O` (configuration not stated): the Potency was 19.5 µM (active) in test [1]; 21.9 µM (active) in test [5]; 24.5 µM (active) in [6]; 24.5 µM (active) in [8]; 24.5 µM (active) in test [9]; 21.9 µM (active) in [11]. For the same compound, the Potency in test [12] was 24.5 µM (active); in test [13], 24.5 µM (active); in test [17], 21.9 µM (active); in [19], 24.5 µM (active). Further, the Potency result in test [2], in test [7], in test [10], in [15], in test [16] and in [18] was “inactive” each time. Moreover, the compound was called inactive in [3] and in test [14]. For the same compound, the max response in test [4] is 12%.

In the case of `O=c1[nH]nc(-c2ccc([N+](=O)[O-])o2)o1`, the Potency entry in test [1], in test [2], in test [5], in test [6], in test [7] and in test [8] was “inactive” each time. For the same compound, the Potency result in [9], in [10], in [11], in test [12], in [20] and in test [13] was “inactive” each time. In addition, the Potency result in test [15], in test [16], in [18] and in [19] was “inactive” each time. The outcome in test [3] and in test [14] was inactive. Besides, the max response in [4] is -1.91%.

For the compound `CCC(CC)C(=O)O`, the Potency result in test [1], in test [2], in test [5], in test [6], in [7] and in test [8] was “inactive” throughout. Also, the Potency entry in test [9], in test [10], in test [11], in test [12], in test [13] and in test [15] was “inactive” in each case. For the same compound, the Potency entry in [16], in test [17], in [18] and in [19] was “inactive” each time. In addition, the compound was classed as inactive in test [3] and in test [14]. Besides, the max response in [4] is 15%.

Take `O=C1CCCN1CCO`: the Potency result in [1], in test [2], in test [5], in test [6], in test [7] and in test [8] was “inactive” throughout. Also, the Potency entry in test [9], in test [10], in test [11], in test [12], in test [20] and in [13] was “inactive” throughout. Besides, the Potency entry in test [15], in test [17], in test [18] and in [19] was “inactive” in each case. Moreover, the compound was called inactive in test [3] and in test [14]. Besides, the max response in test [4] was -23.9%.

`CCCCCCC/C=C/C=O`: the Potency result in test [1], in test [2], in [5], in [6], in [7] and in [8] was “inactive” in each case. For the same compound, the Potency result in test [9], in test [10], in [11], in [12], in test [20] and in [13] was “inactive” in each case. Further, the Potency entry in test [15], in [16], in test [18] and in test [19] was “inactive” in each case. Moreover, the compound was classed as inactive in test [3] and in test [14]. Moreover, the max response in [4] was 6.61%.

Consider `Clc1cc(Cl)c2c(c1)N=C1CCCCCN1C2`, for which the Potency entry in [1], in [5], in [6], in [7], in test [8] and in test [9] was “inactive” each time. For the same compound, the Potency entry in test [10], in test [11], in [12], in test [20], in test [13] and in test [17] was “inactive” in each case. In addition, the Potency entry in test [18] and in test [19] was “inactive” each time. Moreover, the Potency was 21.3 µM (active) in test [2], 23.9 µM (active) in test [4] and 19 µM (active) in test [15]. Besides, the compound was called inactive in [3] and in [14].

In the case of `CC(=O)OCC(=O)[C@@]1(O)CC[C@H]2[C@@H]3CCC4=CC(=O)C=C[C@]4(C)[C@@]3(F)[C@@H](O)C[C@@]21C`, the Potency result in test [1], in [2], in [5], in test [6], in test [7] and in test [8] was “inactive” in each case. For the same compound, the Potency result in test [9], in [11], in test [12], in [20], in test [13] and in test [15] was “inactive” in each case. In addition, the Potency entry in test [16] and in [19] was “inactive” throughout. For the same compound, the compound was classed as inactive in test [3] and in [14]. Moreover, the max response in test [4] is -21.2%. Also, the Potency in test [10] was 7.56 µM (active); in test [18] it was 3.01 µM (active).
